PubChem BioAssay (Tox21)
Several values for one entry are separate records, joined by “and”; a condition that tells them apart may be missing. Equal values may be shown once. Results filed as inconclusive are left out. Where a call stands in place of a potency, no number is given. Some structures have more than one record in an assay (separate samples or runs), and their calls can disagree. Activity calls are given as the source filed them. Unless noted, the call rests on the fitted dose curve; in most records, active means well fitted curve in the direction sought with a large enough effect in the repeat runs; inconclusive means weak or mixed curves; inactive means no such curve, though single readings can be large; an effect the other way counts as inactive or inconclusive.

What was measured:
[1] = qHTS assay to identify small molecule antagonists of the estrogen related receptor (ERR) signaling pathway from Tox21 library - cell viability counter screen (AID 1224834); further: nearly all actives have a fitted effect of over 30% in size
Summary of the method: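 Compounds in DMSO were pinned onto ERR cells that had been incubated for 6 h, and the plates were held at 37 C for 17.5 h. CellTiter-Fluor reagent was then added and fluorescence was measured after 30 min.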

[2] = target: Luciferin 4-monooxygenase (Photinus pyralis) (UniProt P08659); test: qHTS assay to identify small molecule inhibitors of firefly luciferase (AID 1224835); further: nearly all actives have a fitted effect of over 25% in size; further: potency means the concentration at half of the fitted maximal effect
Summary of the method: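 Inhibition of purified Photinus luciferase is measured by luminescence. Substrate levels (D-luciferin, ATP) sit at their KM values. Each compound is tested in a concentration series.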

[3] = qHTS assay to identify small molecule agonists of the constitutive androstane receptor (CAR) signaling pathway - cell viability counter screen (AID 1224836); further: nearly all actives have a fitted effect of over 45% in size
Summary of the method: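 Fluorescence from CellTiter-Fluor indicates live cells after 23 h exposure. The human hepatoma line expresses hCAR and a CYP2B6-2.2kb reporter. Incubation medium contains 0.75 uM PK11195 (final).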

[4] = qHTS assay to identify small molecule antagonists of the constitutive androstane receptor (CAR) signaling pathway - cell viability counter screen (AID 1224837); further: nearly all actives have a fitted effect of over 45% in size
Summary of the method: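 Cells are seeded, rested 4 hr at 37 C/5% CO2, dosed with compound (15-point series) and 50 nM CITCO, incubated a further 23 hr, and then CellTiter-Fluor reagent is added before fluorescence is read. The line is HepG2 with stable hCAR and CYP2B6-2.2kb.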

[5] = target: Nuclear receptor subfamily 1 group I member 3 (Homo sapiens) (UniProt Q14994); test: qHTS assay to identify small molecule antagonists of the constitutive androstane receptor (CAR) signaling pathway (AID 1224838);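 further: HepG2 cells stably expressing hCAR with CYP2B6 luciferase reporter stimulated by CITCO; nearly all actives have a fitted effect of over 40% in size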
Summary of the method: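 Luminescence from a CYP2B6-2.2kb promoter reporter in hCAR-expressing HepG2 cells reflects CAR signaling. Cells received compounds at 15 concentrations and 50 nM CITCO (final), then incubated 24 h at 37 C/5% CO2.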

[6] = target: Nuclear receptor subfamily 1 group I member 3 (Homo sapiens) (UniProt Q14994); test: qHTS assay to identify small molecule agonists of the constitutive androstane receptor (CAR) signaling pathway (AID 1224839);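 further: HepG2 cells stably carrying human CAR and a CYP2B6 luciferase reporter; nearly all actives have a fitted effect of over 15% in size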
Summary of the method: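 Stable hCAR/CYP2B6-2.2kb HepG2 line in DMEM with 10% FBS; compounds (15 concentrations) and 0.75 uM PK11195 final, 24 h at 37 C/5% CO2, then ONE-Glo luminescence after 30 min.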

[7] = qHTS assay to identify small molecule antagonists of the estrogen related receptor signaling pathway with the pleiotropic PPARgamma coactivator (PGC) from Tox21 10K library - cell viability counter screen (AID 1224840; active means well fitted cell-killing curve with a large enough effect in the repeat runs, not every such curve was filed as active; further: nearly all actives have a fitted effect of over 40% in size)
Summary of the method: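 Cell viability is measured by CellTiter-Fluor fluorescence in PGC/ERR cells that receive compounds after a 6-hour attachment period and are then incubated 17.5 hours at 37 C.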

[8] = target: Thyrotropin receptor (Homo sapiens) (UniProt P16473); test: qHTS assay to identify small molecule agonists of the thyroid stimulating hormone receptor (TSHR) signaling pathway (AID 1224843; calls by dose curve; further: nearly all actives have a fitted effect of over 45% in size)
Summary of the method: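 Agonist activity read as cAMP rise via d2/cryptate HTRF competition, 1 h room-temperature detection, in HEK293 cells expressing TSHR. Fifteen-point titrations, each run in triplicate, with a 30 min room-temperature incubation beforehand.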

[9] = qHTS assay to identify small molecule agonists of the hypoxia (HIF-1) signaling pathway - cell viability counter screen (AID 1224844; calls by dose curve; further: nearly all actives have a fitted effect of over 50% in size)
Summary of the method: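 Viability counter screen: HRE-bla ME-180 cells plated 5 hrs before compound addition, treated 17 hrs at 37C and 5% CO2, then CellTiter-Glo added after the FRET reporter read; luminescence after 30 min.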

[10] = qHTS assay to identify small molecule agonists of H2AX (AID 1224845; active means well fitted activation curve with a large enough effect in the signal ratio in the repeat runs, not every such curve was filed as active; the % refers to the signal ratio)
Summary of the method: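 Phospho-H2AX Ser139 measured by HTRF (ex 320 nm; em 665 and 620 nm) after 24 hr antibody incubation. Compounds, 15 concentrations, 0.76% DMSO, were applied to CHO-K1 cells for 3hr at 37C before lysis.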

[11] = qHTS assay to identify small molecule agonists of the hypoxia (HIF-1) signaling pathway (AID 1224846; active means well fitted activation curve with a large enough effect in the signal ratio in the repeat runs, not every such curve was filed as active; the % refers to the signal ratio)
Summary of the method: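 Agonist mode reporter screen. ME-180 cells stably expressing bla under HRE control received test compounds in DMSO for 17 hrs (37C, 5% CO2), and beta-lactamase activity was then detected with the CCF4-AM FRET substrate.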

[12] = qHTS assay to identify small molecule agonists of H2AX - cell viability counter screen (AID 1224847; calls by dose curve; further: top concentration of the series differs between compounds; nearly all actives have a fitted effect of over 30% in size)
Summary of the method: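 Viability of CHO-K1 (wild type) cells after 3 hr compound exposure was measured by CellTiter-Glo luminescence.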

[13] = qHTS RealTime-Glo MT Cell Viability Assay in HepG2 cells - 24 hour (AID 1224867); further: nearly all actives have a fitted effect of over 50% in size
Summary of the method: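 HepG2 suspension premixed with RealTime-Glo reagents is plated at 600 cells per well and left 5 h at 37 C/5% CO2. Compounds in DMSO then go in, and bioluminescence reflecting viable cell number is recorded over 40 h.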

[14] = qHTS RealTime-Glo MT Cell Viability Assay in HEK293 cells - 32 hour (AID 1224868); further: top concentration of the series differs between compounds; nearly all actives have a fitted effect of over 50% in size
Summary of the method: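 Reads taken at 0, 8, 16, 24, 32 and 40 h from the same wells. HEK293 cells (600/well) carried RealTime-Glo reagents from seeding, with compound added after a 5 h settle at 37 C.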

[15] = A CellTox Green Cytotoxicity Assay to monitor cytotoxicity in HEK293 cells - 0 hour (AID 1224869); further: nearly all actives have a fitted effect of over 50% in size; further: potency means the concentration at half of the fitted maximal effect
Summary of the method: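 Dead-cell fluorescence measured kinetically: asymmetric cyanine dye, HEK293, 600 cells/well, 5 h settle, 23 nL cpd/DMSO, 37 C, reads 0–40 h every 8 h.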

[16] = qHTS assay to identify small molecule antagonists of the estrogen related receptor signaling pathway with the pleiotropic PPARgamma coactivator (PGC) from Tox21 10K library (AID 1224841; call rule not given here; further: potency means the concentration at half of the fitted maximal effect)
Summary of the method: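 Cells stably carrying the PGC/ERR reporter, seeded at 2,000 per well, received pin-transferred compounds 6 h post-plating. Exposure lasted 18 h at 37 C. Signal: One-Glo luminescence.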

[17] = qHTS assay to identify small molecule agonists of the estrogen related receptor signaling pathway with the pleiotropic PPARgamma coactivator (PGC) from Tox21 10K library (AID 1224842); further: nearly all actives have a fitted effect of over 15% in size
Summary of the method: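 Luminescence from One-Glo (30 min, room temperature) measured after PGC/ERR cells had 18 h at 37 C with pinned compound (23 nL in DMSO). Cells had been seeded at 2,000 per well and pre-incubated 6 h.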

[18] = qHTS assay to identify small molecule antagonists of the estrogen related receptor (ERR) signaling pathway from Tox21 library (AID 1224848); further: nearly all actives have a fitted effect of over 50% in size; further: potency means the concentration at half of the fitted maximal effect
Summary of the method: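 Luciferase luminescence (ONE-Glo, 30 min room temperature) was the read-out. Cells of the NTP-supplied ERR line, 2,000 per well, were given 6 h at 37 C before compound addition in DMSO and 18 h exposure at 37 C.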

[19] = qHTS assay to identify small molecule agonists of the estrogen related receptor (ERR) signaling pathway from Tox21 library (AID 1224849; calls by dose curve; further: nearly all actives have a fitted effect of over 15% in size); conditions: ERR reporter cell line, ONE-Glo luciferase, 18 h
Summary of the method: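 Quantitative HTS in agonist format: NTP ERR cell line, compounds transferred in DMSO after 6 h plating, 18 h incubation at 37 C, ONE-Glo luminescence endpoint.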

Chain of Luciferin 4-monooxygenase (Photinus pyralis) (P08659 whole entry, looked up): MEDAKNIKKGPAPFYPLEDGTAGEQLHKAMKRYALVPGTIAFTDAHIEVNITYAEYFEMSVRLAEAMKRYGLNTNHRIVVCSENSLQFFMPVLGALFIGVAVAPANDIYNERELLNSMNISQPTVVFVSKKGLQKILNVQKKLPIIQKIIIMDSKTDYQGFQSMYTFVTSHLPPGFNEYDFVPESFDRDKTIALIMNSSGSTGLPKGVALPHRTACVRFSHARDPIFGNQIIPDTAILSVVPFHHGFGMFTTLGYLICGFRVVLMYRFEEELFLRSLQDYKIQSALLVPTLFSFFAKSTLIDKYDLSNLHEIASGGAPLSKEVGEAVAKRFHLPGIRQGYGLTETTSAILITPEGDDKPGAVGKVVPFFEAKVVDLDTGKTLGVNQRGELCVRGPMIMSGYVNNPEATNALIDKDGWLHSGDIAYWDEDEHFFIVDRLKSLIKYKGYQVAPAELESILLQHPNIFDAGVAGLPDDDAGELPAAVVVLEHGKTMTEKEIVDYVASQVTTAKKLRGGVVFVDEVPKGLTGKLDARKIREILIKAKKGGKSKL
Chain of Nuclear receptor subfamily 1 group I member 3 (Homo sapiens) (Q14994 whole entry, looked up): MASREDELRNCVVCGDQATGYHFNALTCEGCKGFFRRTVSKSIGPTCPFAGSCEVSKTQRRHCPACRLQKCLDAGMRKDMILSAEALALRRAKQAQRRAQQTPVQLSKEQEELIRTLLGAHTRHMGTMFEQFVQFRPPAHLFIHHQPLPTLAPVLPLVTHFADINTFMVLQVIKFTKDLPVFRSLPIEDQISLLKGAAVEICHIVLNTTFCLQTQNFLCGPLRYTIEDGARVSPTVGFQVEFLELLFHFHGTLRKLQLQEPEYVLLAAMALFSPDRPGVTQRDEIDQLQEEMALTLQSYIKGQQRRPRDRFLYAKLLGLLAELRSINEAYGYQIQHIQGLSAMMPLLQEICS
Chain of Thyrotropin receptor (Homo sapiens) (P16473 whole entry, looked up): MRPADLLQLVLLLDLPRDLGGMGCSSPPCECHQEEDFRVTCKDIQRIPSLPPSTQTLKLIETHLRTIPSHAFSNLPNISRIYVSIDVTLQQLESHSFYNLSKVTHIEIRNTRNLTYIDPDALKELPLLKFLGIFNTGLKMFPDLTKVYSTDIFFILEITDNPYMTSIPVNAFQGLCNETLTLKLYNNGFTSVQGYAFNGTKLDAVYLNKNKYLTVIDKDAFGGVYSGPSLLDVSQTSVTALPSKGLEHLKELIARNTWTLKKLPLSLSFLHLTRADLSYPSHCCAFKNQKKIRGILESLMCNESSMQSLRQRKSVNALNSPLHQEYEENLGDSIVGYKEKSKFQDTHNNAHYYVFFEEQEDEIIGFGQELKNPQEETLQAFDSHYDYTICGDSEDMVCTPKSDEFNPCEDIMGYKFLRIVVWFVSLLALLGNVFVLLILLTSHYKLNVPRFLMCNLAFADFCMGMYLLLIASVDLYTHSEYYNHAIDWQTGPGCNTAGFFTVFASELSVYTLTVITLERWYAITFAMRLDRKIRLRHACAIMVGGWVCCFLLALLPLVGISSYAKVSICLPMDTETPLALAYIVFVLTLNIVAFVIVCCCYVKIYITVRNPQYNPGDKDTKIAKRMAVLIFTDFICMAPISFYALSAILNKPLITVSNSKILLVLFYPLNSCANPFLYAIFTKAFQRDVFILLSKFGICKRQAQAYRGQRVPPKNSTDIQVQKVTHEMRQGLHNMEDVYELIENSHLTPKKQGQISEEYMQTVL

| SMILES | Potency [1] | Potency [2] | Potency [3] | Potency [4] | Potency [5] | Potency [6] | Potency [7] | Potency [8] | Potency [9] | Potency [10] | outcome [11] | Potency [12] | Potency [13] | Potency [14] | Potency [15] | Potency [16] | Potency [17] | Potency [18] | activity change, positive = activation ([19]; at 92.4 µM (top of the series)) | activity change, positive = activation ([19]; at 42.5 µM (top of the series)) |
| --- | --- | --- | --- | --- | --- | --- | --- | --- | --- | --- | --- | --- | --- | --- | --- | --- | --- | --- | --- | --- |
| CC(=O)Nc1ccc(C(=O)O)cc1 | inactive | inactive | inactive | inactive | inactive | inactive | inactive | inactive | inactive | inactive | inactive | inactive | inactive | inactive | inactive | – | – | – | – | – |
| CC(C)(N=C=O)c1cccc(C(C)(C)N=C=O)c1 | inactive | inactive | inactive | inactive | inactive | inactive | inactive | inactive | inactive | inactive | inactive | inactive | inactive | – | inactive | 48.2 µM (active) and inactive | inactive | 54 µM (active) and inactive | -40.3% (inactive) and 2.13% (inactive) | – |
| C=C(C)C(=O)OCC(CC)(COC(=O)C(=C)C)COC(=O)C(=C)C | inactive | inactive | inactive | inactive | inactive | inactive | inactive | inactive | inactive | inactive | inactive | – | inactive | inactive | inactive and 42.9 µM (active) | – | – | – | – | – |
| C[C@@H](O)[C@H]1C(=O)N2C(C(=O)O)=C(S[C@@H]3CN[C@H](C(=O)N(C)C)C3)[C@H](C)[C@H]12 | inactive | inactive | inactive | inactive | inactive | inactive | inactive | inactive | inactive | inactive | – | inactive | inactive | inactive | inactive | inactive | inactive | inactive | – | 6.5% (inactive) and 3.13% (inactive) |
| O=S(=O)(O)CCS | inactive | inactive | inactive | inactive | inactive | inactive | inactive | inactive | inactive | inactive | inactive | inactive | inactive | inactive | inactive | inactive | inactive | inactive | -7.56% (inactive) | -0.0445% (inactive) |
| CC(C)(CO)COC(=O)C(C)(C)CO | inactive | inactive | inactive | inactive | inactive | inactive | inactive | inactive | inactive | inactive | inactive | inactive | inactive | – | inactive | inactive | inactive | inactive | 2.22% (inactive) and 0.644% (inactive) | – |
| Cn1c([N+](=O)[O-])cnc1COC(N)=O | inactive | inactive | inactive | inactive | inactive | inactive | inactive | – | inactive | inactive | – | inactive | inactive | inactive | inactive | inactive | inactive | inactive | 6.73% (inactive) | 3.23% (inactive) |
| CCCCC/C=C\C/C=C\CCCCCCCC(=O)OC | inactive | inactive | inactive | inactive | inactive | inactive | inactive | inactive | inactive | inactive | inactive | inactive | inactive | – | inactive | – | – | – | – | – |
| CN(CCOc1ccc(CC2SC(=O)NC2=O)cc1)c1ccccn1 (configuration not stated) | inactive | 70.6 µM (active) and inactive | inactive | inactive | inactive | inactive | inactive | inactive | inactive | inactive | inactive | inactive | inactive | inactive | inactive | – | – | – | – | – |
| CCCCCC/C=C/CCCCCCCC(=O)O | inactive | inactive and 71 µM (active) | inactive | inactive | inactive | inactive | inactive | inactive | inactive | inactive | inactive | inactive | inactive | inactive | inactive | – | – | – | – | – |
| CC1Cc2ccccc2N1NC(=O)c1ccc(Cl)c(S(N)(=O)=O)c1 (configuration not stated) | inactive | inactive | inactive | inactive | inactive | inactive | inactive | inactive | inactive | inactive | – | inactive | inactive | inactive | inactive | inactive | inactive | inactive | -13.4% (inactive) | -17.1% (inactive) |
| CCCCCCCCCCCCOCC1CO1 (configuration not stated) | inactive | inactive | inactive | inactive | inactive | inactive | inactive | inactive | inactive | inactive | inactive | inactive | inactive | inactive | inactive | inactive | inactive | inactive | -2.77% (inactive) and -4.37% (inactive) | – |
| CC(=O)CCc1ccccc1 | inactive | inactive | inactive | inactive | inactive | inactive | inactive | inactive | inactive | inactive | inactive | inactive | inactive | inactive | inactive | inactive | inactive | inactive | 1.01% (inactive) and -0.812% (inactive) | – |
| CCc1ccccc1O | inactive | inactive | inactive | inactive | inactive | inactive | inactive | inactive | inactive | inactive | inactive | inactive | inactive | inactive | inactive | – | – | – | – | – |
